Measured values taken from publication PMC4336329 (PLoS ONE, 2015).
Among all 310,000 compounds or so, about 14,000 (4.5%) showed an effect of 50% or more. The effect is printed as a negative number. What follows is part of a selection rich in strong results, with near analogues and random picks from the rest.

biological target: human ether-à-go-go-related gene (hERG) potassium channel (human, UniProt Q12809); test: primary screen, population patch clamp on CHO cells stably expressing hERG; higher = less effect of the substance
Method: Briefly, Chinese hamster ovary (CHO) cells stably expressing the hERG channel were dislodged from tissue culture flasks and dispensed into PPC plates. […] During the recording, background leak currents were estimated by a 100 ms step to -80 mV from an initial holding potential of -70 mV and subtracted from the subsequent current measurement. The campaign was conducted in two phases using slight differences in recording protocol. In the first phase, the initial voltage pulse used a 100 ms step to -30 mV from a holding potential of -70 mV, a 2 s conditioning step to +25 mV, and a 2 s test step to -30 mV. During the second phase of the screen, the potential during the conditioning step was raised to +45 mV. In both phases of the campaign, a secondary voltage pulse was applied using the same parameters as the second phase initial pulse. The initial and secondary pulses were applied in the absence of compound, and upon application of 1 μM and 10 μM test concentrations. […]
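Also: peak tail current of the secondary pulse compared with the same well before compound.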

human ether-à-go-go-related gene (hERG) potassium channel, sequence (Q12809 whole entry, looked up): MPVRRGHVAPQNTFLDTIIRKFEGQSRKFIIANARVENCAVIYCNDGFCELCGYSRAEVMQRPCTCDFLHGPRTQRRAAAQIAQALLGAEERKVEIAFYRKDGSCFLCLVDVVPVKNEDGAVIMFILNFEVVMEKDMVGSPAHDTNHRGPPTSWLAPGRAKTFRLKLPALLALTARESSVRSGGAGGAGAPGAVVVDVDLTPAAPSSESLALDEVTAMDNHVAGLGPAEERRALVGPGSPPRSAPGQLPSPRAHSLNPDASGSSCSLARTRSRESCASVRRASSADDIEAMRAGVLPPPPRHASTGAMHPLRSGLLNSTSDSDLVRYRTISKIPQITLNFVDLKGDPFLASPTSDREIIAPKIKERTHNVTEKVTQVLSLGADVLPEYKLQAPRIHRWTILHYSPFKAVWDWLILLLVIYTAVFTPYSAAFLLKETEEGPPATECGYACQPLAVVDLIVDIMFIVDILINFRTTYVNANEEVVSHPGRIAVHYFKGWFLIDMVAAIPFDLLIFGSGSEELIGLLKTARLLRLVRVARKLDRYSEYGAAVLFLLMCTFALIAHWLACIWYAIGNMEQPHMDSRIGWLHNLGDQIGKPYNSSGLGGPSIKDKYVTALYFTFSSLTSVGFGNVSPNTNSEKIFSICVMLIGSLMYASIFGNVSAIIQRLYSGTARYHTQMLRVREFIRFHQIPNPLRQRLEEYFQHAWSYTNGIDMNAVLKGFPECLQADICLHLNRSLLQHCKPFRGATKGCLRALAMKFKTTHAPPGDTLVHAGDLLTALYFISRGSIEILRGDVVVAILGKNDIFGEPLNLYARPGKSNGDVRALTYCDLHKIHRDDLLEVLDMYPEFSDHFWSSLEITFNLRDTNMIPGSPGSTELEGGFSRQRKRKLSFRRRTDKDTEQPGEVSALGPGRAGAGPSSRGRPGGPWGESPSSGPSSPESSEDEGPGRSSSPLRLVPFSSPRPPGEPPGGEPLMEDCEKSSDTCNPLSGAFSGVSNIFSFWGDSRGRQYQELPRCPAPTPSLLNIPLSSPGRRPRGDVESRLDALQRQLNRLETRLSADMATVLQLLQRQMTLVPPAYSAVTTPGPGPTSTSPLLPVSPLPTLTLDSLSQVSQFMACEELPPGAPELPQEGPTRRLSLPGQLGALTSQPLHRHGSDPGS

Row | Compound | hERG current change (%, negative = inhibition) at 10uM
1 | CCOC(=O)CC1CCCCN1Cc1cn[nH]c1-c1ccc(F)cc1F (stereo not shown) | -64.8%
2 | COCCN(Cc1ccccc1)C(=S)Nc1ccc(Cl)cc1 | 11.1%
3 | CCN1CCN(C(CNS(=O)(=O)c2ccc(F)cc2)c2cccnc2)CC1 (stereo not shown) | -20.5%
4 | COC(=O)c1ccc(CNCC(O)COc2ccc(-c3ccccc3)cc2)cc1 (stereo not shown) | 13.1%
5 | OCCC1CN(Cc2nc(-c3ccccc3)cs2)CCN1C1CCCC1 (stereo not shown) | -66.4%
6 | COc1ccccc1NC(=S)N/N=C1\CC(C)(C)Oc2ccc(O)cc21 | 0.968%
7 | Cc1c(NC(=O)c2cccs2)c(=O)n(-c2ccccc2)n1C | 3.8%
8 | Cc1cccn2c(=O)c(/C=C(\C#N)S(=O)(=O)c3ccc(Cl)cc3)c(N3CCC(C(N)=O)CC3)nc12 | -77.8%
9 | O=C(Nc1ccncc1)c1ccc2c(c1)OCCO2 | 11.8%
10 | O=C(CCS(=O)(=O)c1ccc(Br)cc1)NCc1cccs1 | -11.5%
11 | O=S(=O)(NC1CCN(Cc2ccccc2)CC1)c1ccc(Cl)cc1 | -41.3%
12 | CCCCc1cc(=O)oc2cc(OCC(=O)N3C[C@H]4C[C@@H](C3)c3cccc(=O)n3C4)c(Cl)cc12 | -62.5%
13 | O=C(COc1ccc2c3c(c(=O)oc2c1)CCCC3)NC(Cc1ccc(Cl)cc1)C(=O)O (stereo not shown) | 5.92%
14 | CC(OC(=O)/C=C/c1ccc(Br)cc1)C(=O)N1CCOCC1 (stereo not shown) | -10.8%
15 | COCCN(C(=O)Nc1ccc(OC)cc1OC)C1CCN(C(C)=O)CC1 | 7.58%
16 | O=C(Cc1csc(NC(=O)Nc2ccc(Cl)cc2)n1)NCc1cccnc1 | -50.8%
17 | CCOC(=O)N1CCN(CC(O)COc2ccc(OC)cc2C(C)(C)C)CC1.Cl (stereo not shown) | -12%
18 | COc1ccc(Br)cc1S(=O)(=O)N(CC(=O)N1CCOCC1)c1ccccc1 | -47%
19 | CC(C)N(Cc1ccccc1)C(=S)Nc1ccc(F)cc1 | -3.42%
20 | CCN(CC)CCN1C(=O)Cn2c(C)c(C)c3cccc1c32.Cl | -52.4%
21 | O=C(CN1C(=O)NC2(CCc3ccccc32)C1=O)c1ccc(F)cc1 (stereo not shown) | -57.4%
22 | CC(C)CNC(=S)N1CCC(C(=O)c2ccc(F)cc2)CC1 | -61.4%

Row | Compound | hERG current change (%, negative = inhibition) at 10uM
23 | CC(OC(=O)C1CCC(=O)N1)C(=O)Nc1cc(Cl)cc(Cl)c1 (stereo not shown) | 2.72%
24 | CCCn1c(SCC(=O)Nc2nonc2C)nnc1-c1ccoc1C | -8.43%
25 | O=C(N/N=C/c1ccc([N+](=O)[O-])o1)c1cc(-c2ccncc2)nc2ccccc12 | -62.9%
26 | Cc1cc(NC(=O)CSCC(=O)Nc2cc(Cl)ccc2N2CCN(C)CC2)no1 | -25.7%
27 | O=c1c2cc(N3CCOCC3)ccc2[nH]c(=S)n1CCCN1CCCCCC1 | -17%
28 | CCC(C)(C)C1CCC(=NNC(=S)Nc2ccccc2)CC1 (stereo not shown) | 11.4%
29 | Cc1nn(-c2ccccc2)c(C)c1C(=O)OCC(=O)Nc1ccccc1 | -7.85%
30 | CCOC(=O)N1CCN(c2c(NCc3ccc(Cl)cc3)c(=O)c2=O)CC1 | -17%
31 | Cc1ccc(OCC(=O)N2CCC(C)CC2)c([N+](=O)[O-])n1 | -7.74%
32 | COc1ccc(OCCOC(=O)C(C)NS(=O)(=O)c2ccc(NC(C)=O)cc2)cc1 (stereo not shown) | -7.73%
33 | CCCCN(C(=O)c1ccc2c(c1)OCO2)c1c(N)n(CC(C)C)c(=O)[nH]c1=O | -6.58%
34 | CC(O)C(=O)N/N=C/c1ccccc1C(=O)O (stereo not shown) | 14%
35 | O=C(CSc1nc2cc(Cl)ccc2s1)c1ccco1 | 2.2%
36 | COc1cccc(-c2cc(C(=O)N/N=C/c3ccco3)c3ccccc3n2)c1 | -2.76%
37 | CN1CCN(C(=O)/C(=C/c2ccccc2)c2ccccc2)CC1 | -54.8%
38 | Cc1ccc(C(=O)N/C(=C\c2ccc(-c3ccccc3[N+](=O)[O-])o2)C(=O)NCCN(C)C)cc1 | -55.4%
39 | COc1ccc(CNC(=O)CN(Cc2ccccc2)C(=O)CCC(=O)Nc2ccccn2)cc1 | -55.9%
40 | CN(Cc1cccc(Cl)c1)C(=O)C1CCC(=O)N(C2CC2)C1 (stereo not shown) | 1.31%
41 | C/C(=N\OC(=O)Nc1ccccc1)c1ccc(C)cc1 | -15.9%
42 | COc1ccc2c(c1OC)C(=O)OC2C1c2cc3c(cc2CCN1C)OCO3 (stereo not shown) | 6.25%
43 | COc1ccc(NC(=O)c2ccc(Br)c(S(=O)(=O)N3CCOCC3)c2)cc1 | 1.53%
44 | CCOc1ccc(N2C(=O)/C(=C/c3cccs3)N(CC(=O)OC)C2=S)cc1 | -28%

Row | Compound | hERG current change (%, negative = inhibition) at 10uM
45 | O=P1(Nc2cccnc2)COc2ccccc2OC1 | 30.6%
46 | C=CCCCCCCCCC(=O)N1CCN(c2cc3c(cc2F)c(=O)c(C(=O)O)cn3CC)CC1 | 5.07%
47 | N#Cc1ccc(CN2CCN(CC(=O)NCCc3ccc(Cl)cc3Cl)CC2)cc1 | -68.8%
48 | Cc1ccc(C(=O)Oc2cccc(NC(=O)c3ccccc3)c2)cc1C | 19.2%
49 | CCOC(=O)Oc1ccc2oc(=O)cc(C)c2c1 | 15.9%
50 | CC(C)c1c(O)nc(SCc2ccccc2)[nH]c1=O | 11.5%
51 | C=CCCCCc1nc2ccccc2c(=O)n1N | 6.28%
52 | CCOC(=O)Cc1cc(=O)n(-c2nc3ccccc3s2)[nH]1 | 5.12%
53 | O=C(N/C(=C\c1cccc([N+](=O)[O-])c1)C(=O)N1CCOCC1)c1ccco1 | 14.9%
54 | CCCCn1nnnc1NCc1cccnc1 | 8.93%
55 | COc1cc(CNc2cccc(C(=O)O)c2)cc(Br)c1OCC(=O)NC(C)(C)C | 2.52%
56 | CC(C)(C)c1nc(SCC(=O)NCc2cccs2)c2ccccc2n1 | -0.222%
57 | Cc1cc(=O)oc(C)c1C(=O)Nc1ccc2nsnc2c1 | 9.45%
58 | Cn1cc(CN2CCC(Oc3ccc(C(=O)N4CCCCC4)cc3)CC2)cn1 | 8.81%
59 | CCc1ccc(C(=O)NNC(=O)CCN2CCN(Cc3ccccc3)CC2)cc1 | -19.8%
60 | Cc1ccc(/C([O-])=C(/C(=S)NCc2ccco2)[n+]2ccccc2)cc1[N+](=O)[O-] | -18%
61 | COCCn1nnnc1C(c1ccc2ncccc2c1)N1CCN(c2ccccc2F)CC1 (stereo not shown) | -19.4%
62 | O=C(O)/C=C/c1cn(-c2ccccc2)nc1-c1ccccc1 | 3.71%
63 | CCCC1=Nc2cc(C(=O)NCCN3CCOCC3)ccc2Sc2ccc(C)cc21 | -34.3%
64 | Cc1[nH]n(-c2ccc([N+](=O)[O-])cc2)c(=O)c1C=NCCN1CCN(C(=O)C(C)C)CC1 | -64.2%
65 | CCOC(=O)C1CCN(C(=O)COc2ccc(N(C)S(=O)(=O)c3ccc(C)cc3)cc2)CC1 | -57.7%
66 | CCc1ccccc1OCC(=O)Nc1cc(S(=O)(=O)N(CC)CC)ccc1N1CCOCC1 | -7.83%

Row | Compound | hERG current change (%, negative = inhibition) at 10uM
67 | CCOc1ccc2[nH]c3c(NCCO)ncnc3c2c1 | 23.1%
68 | CCOC(=O)SC1=N/C(=C\c2ccc(N(C)C)cc2)C(=O)S1 | 14.9%
69 | Cc1ccccc1Nc1nc(-c2sc(NC(=O)c3ccco3)nc2C)cs1 | 23.6%
70 | Cc1ccc(C(=O)CN(C(=O)c2ccc(Cl)cc2)N2C(=O)CCC2=O)cc1 | -50.7%
71 | COc1cccc2c(N/N=C/c3ccc(O)c(O)c3)cc(C)nc12 | 18.9%
72 | O=C(NCc1ccccc1)Nc1cccn(Cc2ccccc2)c1=O | 10.4%
73 | COCCOC(=O)c1c(N)n(Cc2ccco2)c2nc3ccccc3nc12 | -56.7%
74 | Cc1cc(C)nc(SCc2nc3nc(C)cc(C)n3c2Br)n1 | -22.6%
75 | CSc1ccccc1C(=O)NC1CCCN(c2ccc(C(F)(F)F)cn2)C1 (stereo not shown) | -4.58%
76 | S=c1[nH]nc(-c2cccc(Br)c2)o1 | 19.6%
77 | COc1ccccc1OCCSc1ncnc2nc[nH]c12 | 4.63%
78 | O=C(NCCO)/C(=C\c1ccc(Br)cc1)NC(=O)c1cccs1 | -3.91%
79 | CCCCn1c(=O)[nH]c(=O)c2c1nc(-c1ccc(OCC)cc1)n2CC | 1.27%
80 | OC1/C(=C/c2ccccc2C(F)(F)F)N2CCC1CC2 (stereo not shown) | 9.66%
81 | Cc1ccc(N2CC(C(=O)N3CCC4(CC3)CC(=O)c3ccccc3O4)CC2=O)cc1C (stereo not shown) | -71.3%
82 | COc1ccc(CCNC(=O)c2cc(-c3ccccn3)nc3c(Cl)cccc23)cc1OC | 10.5%
83 | COC(=O)c1cc(NC(=O)c2nccnc2C(=O)O)cc(C(=O)OC)c1 | 13.8%
84 | Cc1cc(C)n2c(=S)[nH]nc2n1 | 19.6%
85 | CC1(C)CC2CC(C)(CN2C(=O)c2cc(-c3ccccc3O)on2)C1 (stereo not shown) | 12.7%
